# Results: PubChem BioAssay (NCATS)
# Results filed as inconclusive are left out. A number with no mark means an inactive call. Active and inactive are the calls of the source. The call rests on the fitted dose curve; in most records, active means well fitted inhibition curve with a large enough effect; inconclusive means small, poorly fitted or top-dose-only effect; inactive means no such curve, though single readings can be large or run the other way.
# Assay: BET inhibitor-based combinations targeting novel dependencies in MECOM-rearranged (r) AML: SET-2 cell line (AID 2202231); further: nearly all actives have a fitted effect of over 35% in size
# Conditions: SET-2 AML cells viability, CellTiter-Glo luminescence, 48 h; viability: active compounds read low, series mostly up to about 46 µM
# Source text: Ecotropic viral insertion site 1 (EVI1) is located on chromosome 3q26.2 as part of the MECOM (MDS and EVI1 complex) locus. Under normal hematopoiesis, EVI1 is a regulator of hematopoietic stem cell maintenance and self-renewal and EVI1 levels decrease as the cells differentiate. In approximately 5-10% of de novo acute myeloid leukemia (AML) EVI1 is aberrantly expressed, including Chromosomal inv(3)(q21;q26.2) or t(3;3)(q21;q26.2) alterations (MECOM-r) that account for about 50% of AML with EVI1 overexpression 31. AMLs with high levels of EVI1 have a poor prognosis and an overall survival time averaging between 10-14 months. EVI1 overexpression confers resistance in leukemia cells, highlighting the need to develop new targeted therapies for EVI1 overexpressing AMLs.
# Here, we performed an unbiased chemical drug screening by evaluating the single agent activity of a collection of 2,480 oncology-focused, approved and investigational drugs (NCATS Mechanism Interrogation Plates, MIPE v5.0) against a panel of seven AML cell lines. These included four MECOM-r cell-lines (AML-191, AML-194, UCSD-AML1 and HNT-34) and three non-MECOM-r AMLs (MV4-11, OCI-AML3 and SET-2). Exploiting the mechanistic redundancy built in the library, we identified target-level sensitivities in MECOM-r AML cells and relative activity as compared to other AML subtypes.
# A collection of 2480 mechanistically annotated dugs (MIPE v5.0) was used to screen four 3q26.2 rearranged AML cell lines and three non-3q26.2 rearranged AML cell lines. This library purposely exploits redundancy by including multiple inhibitors of key onco-targets, while simultaneously encompassing mechanistic diversity, targeting more than 800 distinct mechanisms of action. Briefly, cells were seeded in 5 uL of growth media using a Multidrop Combi dispenser into 1536 well white polystyrene tissue culture treated plates (Corning) at a density of 500cells/well. For each cell-line, for each of the 2480 drugs in MIPE v5.0 library, an 11-point dose curve was generated via a 1536 pin-tool. Plates were incubated for 48 hr at standard incubator conditions, covered by a stainless steel gasketed lid to prevent evaporation. Cell viability was determined by luminescence based, Cell Titer Glo assay (Promega). In detail, 3 uL of Cell Titer Glo were added to each well and plates were incubated at room temperature for 15 min with a stainless-steel lid in place. Luminescence readings were taken using a Viewlux (PerkinElmer) with a 2 s exposure time per plate. Compound dose-response curves were normalized to DMSO and empty well controls on each plate. Quantitative drug activity data from dose-response curves was determined utilizing area Under the Curve (AUC) and Z-transformed AUC (Z-AUC, a mean-centering transformation applied to each individual cell-line screened).
# Potency means the concentration at half of the fitted maximal effect.
SMILES,Potency,viability [%]
CN(C)C1CCN(C(=O)c2ccc(NC(=O)Nc3nc(N4CCOCC4)nc(N4CCOCC4)n3)cc2)CC1,5.25 µM (active),
CC(C)Cn1cnc2c(N)nc3ccccc3c21,,101
CC(C)(C)c1cc(C(=O)O)c(NC(=O)Nc2ccc3[nH]ncc3c2)s1,,118
CCCNC(=O)Nc1ccc(Oc2ncnc3cc(OC)c(OC)cc23)cc1Cl,,92.8
O=C(c1ccc(NS(=O)(=O)c2cccc3cccnc23)cc1)N1CCN(CC2CC2)CC1,,115
CC(N[C@H]1CCCC[C@H]1NC(=O)c1ccc(Cl)cc1)c1cccc2ccccc12 (stereo not given in full),26.3 µM (active),
Nc1ccc(/C=C/C(=O)NCc2cc3cc(-c4ccc(C(=O)N5CCC(F)(F)CC5)cc4)cc(-c4ccc(F)cc4)c3o2)cn1,,104
Cc1c(-c2ccc(O)cc2)n(Cc2ccc(OCCN3CCCCCC3)cc2)c2ccc(O)cc12,23.5 µM (active),
CCCCc1ccc(NS(=O)(=O)c2ccc(C)c(C(=O)N3CCN(c4cccc(C)c4C)CC3)c2)cc1,,94.4
NC(=O)c1noc([C@H](CCCC2CCCCC2)CC(=O)NO)n1,5.9 µM (active),
COc1cc(CCc2cc(NC(=O)c3ccc(N4C[C@@H](C)N[C@@H](C)C4)cc3)n[nH]2)cc(OC)c1,20.9 µM (active),
Cc1[nH]c(=O)c(C#N)cc1-c1ccncc1,,118
Cn1cc(-c2c[nH]c3ncnc(N4CCOCC4)c23)cn1,,112
C[C@H]1COC2=C1C(=O)C(=O)c1c2ccc2c1CCCC2(C)C,20.9 µM (active),
CC[C@@H](C)[C@H](NC(=O)[C@H](CC1CCCCC1)NC(=O)c1ccno1)C(=O)N1CCC2(CCc3ccccc32)CC1,,50.5
COc1ccc([C@@H]2Sc3ccccc3N(CCN(C)C)C(=O)[C@@H]2OC(C)=O)cc1,,101
CC(C)(Sc1cc(C(C)(C)C)c(O)c(C(C)(C)C)c1)Sc1cc(C(C)(C)C)c(O)c(C(C)(C)C)c1,,103
CCCCc1oc2ccc(NS(C)(=O)=O)cc2c1C(=O)c1ccc(OCCCN(CCCC)CCCC)cc1,18.6 µM (active),
O=C1c2cccc(O)c2C(=O)c2c(O)cc(CO)cc21,,116
COc1ccc(-c2c(-c3ccc(O)cc3O)n[nH]c2C)cc1,,84

SMILES,Potency,viability [%]
C[C@@H]1CN(CC(=O)N2CC(C)(C)c3ncc(Cc4ccc(F)cc4)cc32)[C@@H](CN2CCOC[C@H]2C)CN1,,86.9
C[C@]1(c2nc3c(C(N)=O)cccc3[nH]2)CCCN1,,113
CCOc1ccn(-c2ccc(F)cc2)c(=O)c1C(=O)Nc1ccc(Oc2ccnc(N)c2Cl)c(F)c1,,104
COc1ccc(-n2c(C)c([N+](=O)[O-])c3ccc(O)cc32)cc1,,107
O=[N+]([O-])c1cncn1CCN1CCOCC1,,112
CN1c2ccccc2C(=O)N2CCc3c([nH]c4ccccc34)C21 (stereo not given),5.25 µM (active),
O=C1CCC[C@@H]2[C@H]3CCC[N+]4([O-])CCC[C@@H](CN12)[C@@H]34 (stereo not given in full),,118
CCOc1ccccc1N=Nc1c(C)[nH]n(-c2nc(-c3ccccc3)cs2)c1=O,,118
Cc1cccc(Nc2nc(N[C@@H]3CCCC[C@H]3N)ncc2C(N)=O)c1,29.5 µM (active),
CC1=C(C(=O)Nc2cc3cn[nH]c3cc2F)C(c2ccc(C(F)(F)F)cc2)CC(=O)N1 (stereo not given),,110
CCCCCCCCCCCCc1ccc(S(=O)(=O)Nc2nncs2)cc1,,118
O=C(/C=C/C#Cc1cccc(NS(=O)(=O)c2ccccc2)c1)NO,0.407 µM (active),
CN1C(C(=O)Nc2ccccn2)=C(O)c2sc(Cl)cc2S1(=O)=O,,103
CN1CCN(c2ccc(OC(F)(F)F)c(Nc3ncc4c(n3)-c3c(c(C(N)=O)nn3CCO)CC4)c2)CC1,0.186 µM (active),
C[C@H](Nc1ncnc2nc[nH]c12)c1cc2cccc(Cl)c2c(=O)n1-c1ccccc1,18.6 µM (active),
O=C([C@@H](Cc1cccc(C(F)(F)F)c1)NS(=O)(=O)c1cc(F)c2c(c1)CCNC2)N1CCCC1,,107
NS(=O)(=O)c1cc2c(cc1Cl)NC=NS2(=O)=O,,111
COc1ccc(C2(C#N)CCC(C(=O)O)CC2)cc1OC1CCCC1 (stereo not given),,119
COc1ccc2nc3n[nH]c(C)c3c(NCCOCCO)c2c1,,97
O=C(O)[C@@H](c1ccc(OCc2ccc3ccccc3n2)cc1)C1CCCC1,,99.7
